Assay results published in PubChem BioAssay (NCI).
Where “and” joins values, the source holds several entries; their conditions need not be identical. Identical values can stand only once. About 79,000 compounds went through this panel and 15% of them were active in at least one assay; those are over-represented in the sample as a whole. Calls of active or inactive are those of the source. No stated cut-off is given here; in the data, active means growth inhibition above about 70%; inactive means the rest. Where a SMILES comes first, the peptide text is derived from it. The star is where a group is joined. Boc = CC(C)(C)OC(=O)*; OBn = c1ccc(CO*)cc1

Legend:
[1] = NCI Yeast Anticancer Drug Screen. Data for the rad50 strain (AID 155);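 further: 0% = growth of vehicle-only cultures of the same strain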; conditions: S. cerevisiae rad50 strain growth inhibition, active compounds read high; at 50.0 µM unless noted
In short: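 Genetically altered yeast (DNA repair pathway); compound treatment; growth inhibition vs vehicle ctrl.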

[2] = NCI Yeast Anticancer Drug Screen. Data for the mec2-1 strain (AID 157); conditions: S. cerevisiae mec2-1 strain, active compounds read high; at 50.0 µM unless noted
In short: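 Growth inhibition is read against vehicle-treated controls after compound exposure of the mec2-1 yeast strain, which is defective in DNA damage repair or cell cycle control.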

[3] = NCI Yeast Anticancer Drug Screen. Data for the sgs1 mgt1 strain (AID 161);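 further: 0% = growth of cultures given vehicle only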; conditions: S. cerevisiae sgs1 mgt1 strain, active compounds read high; at 50.0 µM unless noted
In short: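 This yeast growth screen uses a strain with defined DNA-repair lesions; compound-treated growth is compared with vehicle-treated growth.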

[4] = NCI Yeast Anticancer Drug Screen. Data for the cln2 rad14 strain (AID 165);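 further: 0% = growth equal to vehicle treated cultures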; conditions: S. cerevisiae cln2 rad14 strain, active compounds read high; at 50.0 µM unless noted
In short: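 Growth inhibition, relative to vehicle-treated controls, is the read-out. The test organism is a yeast strain with defined genetic alterations, cln2 rad14.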

[5] = NCI Yeast Anticancer Drug Screen. Data for the bub3 strain (AID 167); conditions: S. cerevisiae bub3 mutant strain, active compounds read high; at 50.0 µM unless noted
In short: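 Yeast carrying a defined mutation is treated with each compound, and growth is compared with that of vehicle-exposed cells to give inhibition.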

[6] = NCI Yeast Anticancer Drug Screen. Data for the mlh1 rad18 strain (AID 175); conditions: S. cerevisiae mlh1 rad18 strain growth inhibition, active compounds read high; at 50.0 µM unless noted
In short: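 Cells of a genetically altered yeast strain, deficient in DNA damage repair, were treated with compound. Their growth was then compared with that of vehicle-treated cultures to give inhibition.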

Measured: growth inhibition

N#CCCOc1ccc(N)cc1
inactive: [1] 0.55% | [2] -5.2% | [3] 7.15% | [4] 3.75% | [5] 8.65% | [6] 17.6%

CC(O)C(O)C(O)C(O)c1nc2ccccc2[nH]1 (centres undefined)
inactive: [1] -18.4% | [2] -3.35% | [3] -20.6% | [4] -37% | [5] 4.35% | [6] 9.9%

O=C(O)/C(=C/c1cccc(Cl)c1)c1ccc(Cl)cc1
inactive: [1] 0.85% | [2] -10.8% | [3] 0.7% | [4] -51.8% | [5] 2.4% | [6] -0.75%

CC(C)CC(NC(=O)C(Cc1ccccc1)NC(=O)C(Cc1ccccc1)NC(=O)OC(C)(C)C)C(=O)OCc1ccccc1 (stereo not drawn) (Boc-Phe-Phe-Leu-OBn; configuration not given here)
inactive: [1] -3.15% | [2] -10.3% | [3] -5.95% | [4] -7.2% | [5] 0.95% | [6] 5.95%

CC(C)(C)NNC(=O)CCn1[nH]c(=O)c(Cl)c(Cl)c1=O
inactive: [1] -0.8% | [2] -5.25% | [3] -18.9% | [4] -2.25% | [5] -16% | [6] -12.3%

CC(C)(C)COB(OCC(C)(C)C)OCC(C)(C)C
inactive: [1] -2.8% | [2] -13.2% | [3] 3.55% | [4] -29.1% | [5] -9.55% | [6] -15.2%

COc1ccc(OC)c(NC(=O)C(=O)C(C(C)=O)c2nc3ccc(Cl)cc3[nH]c2=O)c1 (centres undefined)
inactive: [1] -12.8% | [2] 7.75% | [3] -15.5% | [4] 12% | [5] 2.5% | [6] -7.35%

O=C1CCCN(c2ccccc2)N1
inactive: [1] 24.4% | [2] 24.6% | [3] 3.3% | [4] 5.1% | [5] 31.9% | [6] -3.8%

COc1ccc2c(c1)[n+](=O)c(C(=O)CC(=O)C(=O)Nc1cccc(C)c1C)c(C)n2[O-]
inactive: [1] 2.35% | [2] 13.3% | [3] -9.55% | [4] 9.45% | [5] 5.3% | [6] 14.8%

[Mn+2].[NH-]C(Cc1ccc(O)cc1)C(=O)O.[NH-]C(Cc1ccc(O)cc1)C(=O)O (centres undefined)
inactive: [1] 0.35% | [2] 15.3% | [3] -10.5% | [4] -19.1% | [5] 0.95% | [6] -13%

COC(=O)C(=O)c1c(C(=O)OC)nc2nnc(N)n2c1-c1cccc([N+](=O)[O-])c1
inactive: [1] 23.6% | [2] -4.35% | [3] 3.1% | [4] 17.3% | [5] 12.4% | [6] 18%

Cc1cc(O)cc(C)c1O
inactive: [1] 7.05% | [2] 5.45% | [3] 2.8% | [4] -23.4% | [5] -0.3% | [6] -7.75%

CC(C)(C)OC(=O)/N=C/c1c(O)c2ccccc2oc1=O
inactive: [1] -36.5% | [2] -20.5% | [3] -21.8% | [4] 9.75% | [5] -17.4% | [6] -26%

Cc1cc2c(c(C(=O)O)c1C)-c1cccc(Cl)c1C2=O
inactive: [1] -15.7% | [2] -2.3% | [3] -23.2% | [4] -20.2% | [5] -13.3% | [6] -27.4%

NNC(=O)CCC(=O)O
inactive: [1] 0.75% | [2] -0.5% | [3] 1.7% | [4] -3.6% | [5] 12.7% | [6] -15.6%

[N-]=[N+]=Nc1cccc(-c2n[nH]c(Cl)cc2=O)c1
inactive: [1] -19.9% | [2] -11.6% | [3] -38.6% | [4] 3.1% | [5] -10.9% | [6] -34%

c1cncc(C2c3[nH]c4ccccc4c3CCN2CCCN2CCCCC2)c1 (centres undefined)
inactive: [1] -5.2% | [2] -36.7% | [3] 2.3% | [4] 10.7% | [5] -9.55% | [6] -0.5%

CCCCCOC(=O)C#CC(=O)OCCCCC
active: [1] 99.8% | [2] 99.8% | [3] 99.7% | [4] 99.4% | [5] 99.8% | [6] 99.7%

Cc1ccc(/C=C(/c2ccccc2)C(CC(=O)O)C(=O)O)cc1 (centres undefined)
inactive: [1] -4.75% | [2] -11.3% | [3] -6.85% | [4] -44.7% | [5] -6.35% | [6] -14.5%

c1ccc(N2CN(c3ccccc3)C2)cc1
inactive: [1] -19.4% | [2] -8.25% | [3] 4% | [4] -11.6% | [5] 5.6% | [6] 15.8%

CCCCOC(=O)c1ccccc1C(=O)Nc1ccccc1
inactive: [1] 7.6% | [2] 12.6% | [3] 2% | [4] 2.1% | [5] 4.4% | [6] -19.7%

C=CCc1cc(OC)c2c(c1)C(O)CC(c1ccc(OC)c(OC)c1)O2 (centres undefined)
inactive: [1] 16.5% | [2] 1.25% | [3] 18.6% | [4] -14.3% | [5] 22.6% | [6] -4%

NC(=O)C1CC2(c3ccccn3)c3ccccc3C1c1ccccc12 (centres undefined)
inactive: [1] -0.1% | [2] 7.6% | [3] 10.4% | [4] 4.2% | [5] -22.1% | [6] -6.1%

CCN1C(=O)C(=O)C(c2ccccc2)(c2ccccc2)C1=O
inactive: [1] -6.3% | [2] -3.65% | [3] -4.65% | [4] -21.6% | [5] 2.9% | [6] 46.9%

CC1=C2CN(C(=O)OCC(C)C)CCC2C2=C(C(=O)c3ccccc3C2=O)C1C (centres undefined)
inactive: [1] 1.4% | [2] -3.75% | [3] 39.6% | [4] 14.6% | [5] -12.2% | [6] 44.5%

O=C1/C(=C/c2cccc([N+](=O)[O-])c2)Cc2ccccc21
inactive: [1] 12.7% | [2] -5.9% | [3] 5.65% | [4] 14.1% | [5] 17.6% | [6] 5.05%

Cc1ncc(CO)c(/C=N\OCc2cccc(Cl)c2)c1O
inactive: [1] 31.1% | [2] 16.3% | [3] -1.5% | [4] -1.95% | [5] 17.1% | [6] 9.2%

O=C1c2ccccc2C(=O)N1c1ccc(OCCN2CCCCC2)cc1
inactive: [1] 11.8% | [2] -1.7% | [3] 7.45% | [4] 37.5% | [5] -2.05% | [6] 18.4%

Cc1cc(=O)[nH]c(NN2C(Cl)C(=O)C2c2ccccc2O)n1 (centres undefined)
inactive: [1] 16.4% | [2] -31.5% | [3] 13.3% | [4] 2.95% | [5] -9.3% | [6] -13.8%

Nn1nnc2ccccc21
inactive: [1] 26.8% | [2] 24.8% | [3] 16.3% | [4] 33% | [5] 7.1% | [6] 32.1%

CNC(=O)OCc1c(COC(=O)NC)c(C)n(-c2ccc(Cl)cc2)c1C
active: [3] 83.2% | [5] 84.5% | [6] 91.3%
inactive: [1] 38.8% | [2] 40.4% | [4] 24.6%

O=C1OC(c2ccccc2)=C2CCC3CCCCN1C23 (centres undefined)
inactive: [1] -2.15% | [2] -29.7% | [3] 12.8% | [4] 23.4% | [5] 34.6% | [6] 9.25%

O=C1CCc2nc(-c3ccccc3)ncc21
inactive: [1] 9.25% | [2] 0% | [3] 1.95% | [4] -5.55% | [5] -2.2% | [6] -0.8%

Cc1ccc2c(-c3cccc4ccccc34)c3ccccc3cc2c1
inactive: [1] 5.45% | [2] 9.65% | [3] -12% | [4] -8.4% | [5] 8.95% | [6] -7.75%

Brc1ccc(SSc2ccc(Br)cc2)cc1
inactive: [1] -12.8% and 3.2% | [2] 13.1% and -10.3% | [3] 3.45% and 5.3% | [4] -18.4% and -5.5% | [5] -3.15% and 9.8% | [6] 18.8% and 2.65%

CCCCNC(=S)NNC(=O)c1ccncc1
inactive: [1] -0.35% | [2] 3.65% | [3] -0.55% | [4] 5.5% | [5] 10.7% | [6] 3.45%

CN(C)CCCNC(=O)CCNC(=O)c1cc(NC(=O)c2cc(NC(=O)c3cc(NC(=O)CCCNC(=O)c4cc(NC(=O)c5cc(NC(=O)c6nccn6C)cn5C)cn4C)cn3C)cn2C)cn1C
inactive: [1] 7.55% | [2] -14.8% | [3] -2% | [4] -1.35% | [5] 4% | [6] -25.3%

CCN(C(=O)c1ccc(C(=O)N(CC)c2cccc(C)c2)cc1)c1cccc(C)c1
inactive: [1] -24.4% | [2] -3.55% | [3] -9.85% | [4] 8.05% | [5] 6.15% | [6] -1.7%

O=C(CCC/C(CC(=O)c1ccc(Br)cc1)=N\O)Nc1ccccc1
inactive: [1] 52.9% | [2] 25.8% | [3] 17.8% | [4] 19.6% | [5] 28.7% | [6] 25.7%
